# Data: PubChem BioAssay (NCI)
# “And” between values parts separate entries of the source, which are not always exact repeats. Equal entries are not always repeated. This is part of a sample that, as a whole, favours compounds with a hit. Of some 83,000 tested, about 20% had one in any assay.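 Activity criterion: percent growth below 10, measured after cells in 96-well plates were exposed to a single compound concentration for 48 hours.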 The source made the active and inactive calls.
# Tested on: UACC-62 melanoma
# Assay: NCI-60 one-dose screen, 48 h (100 = growth as untreated, 0 = no growth, -100 = all killed)
# Settings: 10 µM
# Method: Growth inhibition of the UACC-62 human tumor cell line is measured as a screen for anti-cancer activity. Cells are grown in 96 well plates and exposed to the test compound for 48 hours. Compounds are tested at a single concentration, which is 10^-5 M for most compounds. The reported endpoint is percent growth (GI% or GIPRCNT), where numbers from 0 - 100% represent growth inhibition, and numbers from -100% - 0 represent cell death. For example, a value of 40 represents 60% growth inhibition. A value of 0 means no net growth occurred over the course of the experiment. A value of -40 indicates 40% of cells at the beginning of the experiment died by the end of the experiment. A value of -100 means all cells are dead at the end of the experiment.
# NCI-60 Human Tumor Cell Lines Screen was performed using the standard one-dose NCI protocol, which is described in more detail at https://dtp.cancer.gov/discovery_development/nci-60/default.htm.
# Compounds with GIPRCNT values below 10 were considered active. Activity score was based on GIPRCNT using the following formula: […]
# Score is 0 for GIPRCNT values of 100 or above, 50 for GIPRCNT values of 0, and 100 for GIPRCNT values of -100.
row,SMILES,growth
1,CN1C(=O)[C@]23SSC1(C)C(=O)N2[C@H]1Nc2ccccc2C1([C@@]12c4ccccc4N[C@@H]1N1C(=O)C4(C)SS[C@]1(C(=O)N4C)[C@H]2O)[C@@H]3O (some centres undefined),-79.2% (active)
2,CC1=C(CN(O)C(N)=O)C2=C(C)C3(CC3)[C@@](C)(O)C(=O)C2=C1,-19.7% (active)
3,O=C(CCCc1ccc(N(CCCl)CCCl)cc1)OCc1ccccc1,77.8% (inactive)
4,COC1[C@@H]2C[C@H]3C(C)(C)O[C@@](C/C=C(/C)C(=O)O)(C2=O)[C@]32Oc3c(CC=C(C)C)c4c(c(O)c3C(=O)[C@H]12)C=CC(C)(C)O4 (some centres undefined),-70% (active)
5,CC1=C(CCC=NNC(N)=O)C2=C(C)C3(CC3)[C@@](C)(O)C(=O)C2=C1,-54.9% (active)
6,C[C@@H]1CCC/C=C/[C@H]2C[C@@H](O)C[C@@H]2[C@@H](O)/C=C/C(=O)O1,25.9% (inactive)
7,C/C=C\C(=O)O[C@@H]1CC2O[C@@H]3C=C(C)C(=O)C[C@]3(C)[C@]1(C)[C@]21CO1,-27.2% (active)
8,NC1CCc2cc(O)c(O)cc2C1 (centres undefined),99.4% (inactive)
9,N#Cc1c(-n2c(Br)c(Br)c3cc(Br)ccc32)[nH]c2c(Br)cc(Br)cc12,-30.8% (active)
10,CC(C)(O)/C=C/C(=O)[C@](C)(O)[C@H]1[C@H](O)C[C@@]2(C)[C@H]3CC=C4[C@@H](C[C@H](O)C(=O)C4(C)C)[C@]3(C)C(=O)C[C@]12C,-2.65% (active)
11,CN(CCF)/N=N/c1nc[nH]c1C(N)=O,31.2% (inactive)
12,C/C=C/CC(C)C(O)[C@H](NC(=O)[C@@H]1CCCN1C(=O)C(C)(C)NC(=O)CCCCCCCCC)C(=O)N[C@@](C)(CC)C(=O)N[C@@H](CCC(N)=O)C(=O)N[C@H](CCC(N)=O)C(=O)NC(C)(C)C(=O)NC(C)(C)C(=O)N[C@@H](CCC(N)=O)C(=O)N[C@H](CC(C)C)C(=O)N[C@H](CO)CC(C)C (some centres undefined),-19.1% (active) and 54.4% (inactive)
13,C/C=C/CC(C)C(O)[C@H](NC(=O)[C@@H]1CCCN1C(=O)C(C)(C)NC(=O)CCCCCCCCC)C(=O)N[C@@](C)(CC)C(=O)N[C@@H](CCC(N)=O)C(=O)N[C@H](CCC(N)=O)C(=O)NC(C)(C)C(=O)N[C@@](C)(CC)C(=O)N[C@@H](CCC(N)=O)C(=O)N[C@H](CC(C)C)C(=O)N[C@H](CO)CC(C)C (some centres undefined),96% (inactive) and -96.8% (active)
14,CC1=C2C(=C[C@@](C)(COS(C)(=O)=O)[C@@H]2O)C(=O)[C@](C)(O)C12CC2,-67.1% (active)
15,CC1=C[C@H]2O[C@@H]3C[C@H]4OC(=O)/C=C\C=C\[C@H]([C@@H](C)O)OCC[C@@H](C)[C@H](O)C(=O)OC[C@@]2(CC1)[C@]4(C)[C@]31CO1,-66.6% (active)
16,COc1cc2c(cc1OC)[C@@H]1N(CC2)C(=O)c2ccccc2[C@@]1(C)C(=O)O,95.8% (inactive)
17,C[C@@H]1C[C@H]2C(=O)O[C@@H](C)C(NC(=O)[C@H](Cc3cc(F)cc(F)c3)NC(=O)Nc3ccc(OS(=O)(=O)F)cc3)C(=O)N3CCC[C@H]3C(=O)N3CCO[C@H](C)[C@H]3C(=O)N[C@@H](CO)C(=O)N2C1 (some centres undefined),23.5% (inactive)
18,CC(=O)O[C@@H]1[C@@H]2O[C@H]2[C@@](C)(O)C(=O)[C@@H](C)C/C=C/[C@H]2[C@@H]3O[C@]3(C)[C@@H](C)C3[C@H](Cc4ccccc4)NC(=O)[C@@]312 (some centres undefined),78.8% (inactive)
19,CC1=C[C@H]2O[C@@H]3C[C@@H](O)[C@](C)([C@@]2(C)CC1)[C@@]31CO1,44.5% (inactive)
20,CCC(C)[C@H]1C(=O)O[C@H](C(C)C)C(=O)N(C)[C@@H](C(C)C)C(=O)O[C@H](C(C)C)C(=O)N(C)[C@@H](C(C)C)C(=O)O[C@H](C(C)C)C(=O)N1C (some centres undefined),9.22% (active)

row,SMILES,growth
1,CC1=C2C(=O)[C@](C)(CO)C=C2C(=O)[C@](C)(O)C12CC2,7.31% (active)
2,CC1=C2C(=C[C@@](C)(C=O)[C@@H]2O)C(=O)[C@](C)(O)C12CC2,-48.5% (active)
3,C=C1[C@@H](C)C2[C@H](Cc3ccccc3)NC(=O)[C@]23[C@H](OC(C)=O)/C=C/[C@@](C)(O)C(=O)[C@@H](C)C/C=C/[C@H]3[C@@H]1O (some centres undefined),84.5% (inactive)
4,CC1=C2C(=C[C@@](C)(COC(=O)c3ccc(S(=O)(=O)F)cc3)[C@@H]2OC(=O)c2ccc(S(=O)(=O)F)cc2)C(=O)[C@](C)(O)C12CC2,-38.7% (active)
5,C/C=C/CC(C)C(O)[C@H](NC(=O)[C@@H]1CCCN1C(=O)C(C)(C)NC(=O)CCCCCCCCC)C(=O)NC(C)(C)C(=O)N[C@@H](CCC(N)=O)C(=O)N[C@H](CCC(N)=O)C(=O)NC(C)(C)C(=O)NC(C)(C)C(=O)N[C@@H](CCC(N)=O)C(=O)N[C@H](CC(C)C)C(=O)N[C@H](CO)CC(C)C (some centres undefined),-0.972% (active) and -81.2% (active)
6,COC(=O)[C@H]1[C@@H](O)[C@@]2(O)c3c(OC)cc(OC)cc3O[C@@]2(c2ccc(OC)cc2)[C@@H]1c1ccccc1,-14.9% (active)
7,CC1=C2C(=C[C@@](C)(COC(=O)c3ccc(S(=O)(=O)F)cc3)[C@@H]2O)C(=O)[C@](C)(O)C12CC2,-77.1% (active)
8,CCCCCCCCCC(=O)N[C@@](C)(CC)C(=O)N1CCC[C@H]1C(=O)N[C@@H](CC(C)C)C(=O)N[C@@](C)(CC)C(=O)N[C@@H](CCC(N)=O)C(=O)N[C@H](CCC(N)=O)C(=O)NC(C)(C)C(=O)NC(C)(C)C(=O)N[C@@H](CCC(N)=O)C(=O)N[C@H](CC(C)C)C(=O)N[C@H](CO)CC(C)C,-90.6% (active) and -99.6% (active)
9,Cc1ccc(CNc2nc3ccc(OC/C(=C/F)CN)cc3o2)cn1,90.8% (inactive)
10,COc1cc2c(O[C@@H]3OC[C@H](O)[C@H](O)[C@H]3O)c3c(c(-c4ccc5c(c4)OCO5)c2cc1OC)C(=O)OC3,20.8% (inactive)
11,COc1cc(OC)c(S(=O)(=O)N(CCCl)CCCl)cc1C(=O)/C=C/c1ccc(Cl)cc1,51.1% (inactive)
12,COc1cc(C)c(-c2ccc(OC)c(=O)cc2C)c(OC)c1OC,30.8% (inactive) and 86.1% (inactive)
13,CC1=C[C@H]2O[C@@H]3C[C@H]4OC(=O)/C=C\C=C\[C@H]([C@@H](C)O)OCC/C(C)=C/C(=O)OC[C@@]2(CC1)[C@]4(C)[C@]31CO1,-58.6% (active)
14,CC(=O)O[C@@H]1C[C@H]2O[C@@H]3C=C(C)CC[C@]3(C)[C@]1(C)[C@]21CO1,2.75% (active)
15,COc1cccc2c1cc([N+](=O)[O-])c1c(C(=O)O)cc3c(c12)OCO3,103% (inactive)
16,CC(C)=CCc1c2c(c(O)c3c1O[C@]14C(=C[C@@H]5C[C@H]1C(C)(C)O[C@@]4(C/C=C(/C)C(=O)O)C5=O)C3=O)C=CC(C)(C)O2,-69.4% (active)
17,CC1=C(CN(O)C(N)=O)C2=C(C)C3(CC3)[C@](C)(O)C(=O)C2=C1,14.4% (inactive)
18,C/C=C/CC(C)C(O)[C@H](NC(=O)[C@@H]1CCCN1C(=O)C(C)(C)NC(=O)CCCCCCC)C(=O)N[C@@](C)(CC)C(=O)N[C@@H](CCC(N)=O)C(=O)N[C@H](CCC(N)=O)C(=O)NC(C)(C)C(=O)NC(C)(C)C(=O)N[C@@H](CCC(N)=O)C(=O)N[C@H](CC(C)C)C(=O)N[C@H](CO)CC(C)C (some centres undefined),103% (inactive) and 19.2% (inactive)
19,N#Cc1nc(-c2ccccc2)oc1N1CCC(S(=O)(=O)F)CC1,98.1% (inactive)
